Screens: PubChem BioAssay, The Scripps Research Institute Molecular Screening Center
Sampled rows, rich in hits. Any-hit rate of the full collection: about 3.5%.
FBW7 act: human FBW7 E3 ligase activation, primary screen | normalized activity (activation), % at 26.1 µM | 0.13% of 650,000 active | Q969H0 | AID 1259310 | AlphaScreen FBW7–phospho-cyclin E peptide binding, activator screen; in the data active means normalized activity above about 1.9%;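 further: purified mutant Fbw7 with reduced substrate affinity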
GPR151 activ: human GPR151 activation; 1% of 650,000 active; AID 1508602; PathHunter beta-arrestin GPR151 cells, luminescence; activation, % at 11.2 µM; Q8TDV0; in the data active means activation above about 4.9%
Target sequence (Q8TDV0 whole entry, looked up): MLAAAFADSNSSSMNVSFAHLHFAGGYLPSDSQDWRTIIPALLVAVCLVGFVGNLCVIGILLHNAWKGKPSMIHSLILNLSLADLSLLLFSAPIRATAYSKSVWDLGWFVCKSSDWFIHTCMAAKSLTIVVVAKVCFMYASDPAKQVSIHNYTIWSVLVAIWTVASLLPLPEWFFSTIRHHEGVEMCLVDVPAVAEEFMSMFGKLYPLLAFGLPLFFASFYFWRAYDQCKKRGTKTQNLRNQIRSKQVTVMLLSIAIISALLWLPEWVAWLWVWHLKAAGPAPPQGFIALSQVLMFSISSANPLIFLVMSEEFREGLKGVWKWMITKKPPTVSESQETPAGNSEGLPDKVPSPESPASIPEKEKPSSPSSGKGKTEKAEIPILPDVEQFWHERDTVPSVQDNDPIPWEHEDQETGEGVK
TEAD-YAP inh: TEAD-YAP interaction inhibition | HEK-TIYL cells, TEAD-Gal4/YAP UAS-luciferase luminescence | 1.4% of 640,000 active | inhibition, % at 9.12 µM; in the data active means inhibition above about 32%
MITF primary: human MITF inhibition, primary screen; O75030; AlphaScreen MITF homodimerization, bead proximity signal; inhibition, % at 2.6 µM; 0.91% of 650,000 active; in the data active means inhibition above about 50%
Numbers stand for hits; – = inactive; · = no result shown.

SMILES	FBW7 act	GPR151 activ	TEAD-YAP inh	MITF primary
COc1ccc(CNC(=O)CCSc2nc3sc4c(c3c(=O)n2-c2ccccc2)CCC4)cc1	–	–	–	–
CN(CC(=O)Nc1ccc(Cl)cc1)S(=O)(=O)c1ccccc1	–	–	–	–
CC1=C(C(=O)OCCOc2ccccc2)C(c2coc3ccc(Cl)cc3c2=O)C2=C(CCCC2=O)N1 (stereo unspecified)	–	–	–	–
CC(=O)C1=C(O)C(=O)N(CCCNCCO)C1c1ccc(C)cc1 (stereo unspecified)	–	–	–	–
CC(=O)c1cc(F)cc(CCl)c1O	–	–	–	–
CC(=O)Nc1ccccc1N(C)S(=O)(=O)c1ccc(C)cc1	–	–	51.0	–
O=C(Nc1ccc(Br)cc1)c1ccc(F)c(S(=O)(=O)NCc2cccs2)c1	–	–	60	–
CCn1c(SCC(=O)Nc2ccc(OC)cc2)nc2ccsc2c1=O	–	–	–	–
O=c1[nH]c(N2CCOCC2)nc2c1CCN(Cc1ccccc1)C2	2.7	–	–	–
c1cnc2ccc(Nc3nc(NCCN4CCOCC4)c4ncn(-c5ccsc5)c4n3)cc2c1	–	–	48.3	–
O=C(CNC(=O)c1ccc(Br)o1)NNC(=O)c1ccccn1	–	–	–	–
O=C1/C(=C\c2cccnc2)Oc2cc(O)ccc21	–	–	–	–
CCOc1cccc2c1OC(c1ccccc1Cl)N1N=C(c3ccco3)CC21 (stereo unspecified)	–	–	–	–
Nc1cc(N2CCC(N3CCOCC3)CC2)ncn1	–	–	–	–
O=C1C(NC2CCCC2)=C(N2CCCCC2)C(=O)c2ccccc21	–	–	86	–
COc1cc(-c2nc(Nc3cc(Sc4ccc(F)cc4)cc([N+](=O)[O-])c3)c3ccccc3n2)cc(OC)c1OC	–	–	–	–
O=C(Nc1nc(-c2ccccn2)cs1)c1ccc(S(=O)(=O)N2CCOCC2)cc1	–	–	47.8	–
COC(=O)c1cnn2c(C(F)(F)F)cc(-c3ccc(C)cc3)nc12	–	–	–	–
c1ccc2c(c1)ncn2CC1CCCCC1	–	–	–	–
c1ccc2c(c1)nnn1c3ccccc3nc21	–	–	35	–
CCc1nnc(NS(=O)(=O)c2ccc(NC(=S)NC(=O)c3ccccc3)cc2)s1	2.9	–	–	–
CCOC(=O)C1CCCN(C(=O)C2(NC(=O)Nc3ccc(F)cc3F)CCCCC2)C1 (stereo unspecified)	–	–	–	–
COc1ccc(CCNc2nc(-c3ccc(OC)nc3)ncc2C)cc1	–	–	41.4	–
NC(=O)c1ccc(-c2nc(NCc3cccnc3)c3ncn(-c4ccsc4)c3n2)cc1	–	–	50.7	–
O=C(c1ccccc1-c1ccccc1)N1CCN(c2ccccn2)CC1	–	–	52.0	–
SMILES	FBW7 act	GPR151 activ	TEAD-YAP inh	MITF primary
Cn1c(Nc2nc(Nc3ccc(N4CCOCC4)cc3)c3ncn(-c4ccsc4)c3n2)nc2ccccc21	–	–	35	–
O=C(Nc1nnc(-c2ccc(F)cc2)o1)c1cccc(C(F)(F)F)c1	–	–	69	–
COc1cccc(OC)c1C(=O)N1C[C@@H]2C[C@H]1C(=O)N2c1ccccc1Cl	–	–	33	–
Cc1ccc(C2C3=C(Nc4[nH]c(=O)[nH]c(=O)c42)c2ccccc2C3=O)cc1 (stereo unspecified)	–	–	38.5	–
CC(CS(=O)(=O)c1ccc2ccccc2c1)N1CCCCC1 (stereo unspecified)	–	–	33	–
O=C(CSc1n[nH]c(/C=C/c2ccc(F)cc2)n1)Nc1cc(C(=O)O)cc([N+](=O)[O-])c1	–	–	68.9	–
Oc1ccc(CCNc2nc(-c3ccc(N4CCOCC4)nc3)nc3c2ncn3-c2ccsc2)cc1	–	–	65.0	–
Cc1ccc(C)n1-c1cc(Cl)ccc1C(=O)O	–	–	–	81
CC(=O)Nc1ccc(Nc2nc(Nc3ccccn3)nc3c2ncn3-c2ccccc2)cc1	–	–	56	–
COc1ccc(NC(=O)CC2C(=O)N(c3ccccc3)C(=O)N2Cc2cccs2)cc1 (stereo unspecified)	–	–	–	–
CC(=O)NC(c1ccccc1F)c1ccc2cccnc2c1O (stereo unspecified)	–	–	84	–
COc1cc2nc(CN3c4ccccc4CC3C)[nH]c(=O)c2cc1OC (stereo unspecified)	–	–	48.2	–
CC(C)OC(=O)CSC1=C(C#N)C(c2ccccc2)CC(=O)N1 (stereo unspecified)	–	–	62	–
O=C(COc1ccc(Br)cc1)OCc1ccccc1	1.9	–	–	–
Cc1occc1-c1nnc(SCC(=O)Nc2nccs2)n1Cc1ccccc1	–	–	–	–
COc1ccc(C(=O)Nc2cc(C)c(C)s2)cc1	–	–	33.6	–
CN1C(=O)C2(c3ccccc31)C(C(=O)NCc1ccccc1Cl)CC1CCCN12 (stereo unspecified)	–	–	–	–
O=[N+]([O-])c1ccc(Cl)c(-c2ncnn2-c2ccc(F)cc2)c1	–	–	–	–
COc1cccc(OCC(=O)Nc2nccs2)c1	–	–	36.9	–
O=C(Nc1nnc(-c2ccc(Cl)cc2)o1)c1cccc(C(F)(F)F)c1	·	–	·	·
O=C(Nc1cc([N+](=O)[O-])ccc1F)c1cccc(Br)c1	–	–	–	–
CCn1c2ccccc2c2cc(NC(=O)C(=O)NCCCOC)ccc21	–	–	39.8	–
O=C(O)c1cc(-c2ccc(O)c(O)c2)nc2n[nH]c(-c3ccc(F)cc3)c12	–	–	–	–
O=C(N/N=C/c1cccs1)c1cccc(N2CCCC2=O)c1	–	–	–	–
Cc1ncc(CO)c(/C=N/NC(=O)CCCOc2ccc(Cl)cc2Cl)c1O	–	–	54.6	–
SMILES	FBW7 act	GPR151 activ	TEAD-YAP inh	MITF primary
CN(Cc1ccc2c(c1)CN(C(=O)C1CC13CCCC3)CCO2)Cc1cc(C2CC2)n[nH]1 (stereo unspecified)	–	–	–	–
Cc1nc2sccn2c1-c1csc(Nc2ccc(N(C)C)cc2)n1	–	–	55.1	–
COc1ccc(-c2nnc3n2N=C(c2cccc(OC)c2)CS3)cc1	–	–	–	–
Cc1ccc(N2C(=O)CC(NC3CC3)C2=O)cc1 (stereo unspecified)	–	–	–	–
CCn1cnc2sc(C(=O)Nc3nc4ccc(Br)cc4s3)c(C)c2c1=O	–	–	39.7	–
COc1cc(OC)cc(-c2cc3nc4c(c(NCCCn5ccnc5)n3n2)CCCC4)c1	2.4	–	–	–
C=CCN1C(=O)C(O)(CC(=O)c2ccccc2[N+](=O)[O-])c2cc(Br)ccc21 (stereo unspecified)	–	–	–	–
O=C(Nc1nc2ccccc2s1)c1ccccc1	–	–	32	–
COc1ccc(CNC(=O)CCSC)cc1OC	–	–	–	–
COc1ccc(C(=O)CC(=O)c2ccccc2O)cc1	–	–	–	–
COc1ccc(N=C(NN)c2ccc3ccccc3n2)cc1	–	–	91	–
Cc1cc(Nc2ccc(Br)cc2)nc(-n2nc(C)cc2C)n1	–	–	64	–
O=C(O)C1Nc2ccccc2C2C=CCC12 (stereo unspecified)	–	–	–	75.2
